The text below walks through data of the supplement of paper PMC3545927.

The other results are listed elsewhere or left out. The hit rate among all sequences tested is not known here.

The target in the assay is furin, P09958. Kind of assay: furin cleavage Z-score vs untreated control; higher = more cleavage, active = 3.5 or more, inactive = 1 or less, 8 variable residues between constant flanks. In short, it runs like this:
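Furin cleavage was scored on 8-mer peptides joined to a cDNA oligonucleotide and bound to magnetic beads at the N-terminus. Digestion with purified furin (1:10 enzyme:substrate, 0.01 ml, 50 mM HEPES pH 7.5, CaCl2, NaCl) lasted 7.5, 15 or 30 min. Freed DNA was tagged with adapters by PCR, sequenced and counted; the cleavage Z-score is the lowess-adjusted log count versus furin-free reactions, scaled by median absolute deviation.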

Chain of furin, P09958 (P09958 whole entry): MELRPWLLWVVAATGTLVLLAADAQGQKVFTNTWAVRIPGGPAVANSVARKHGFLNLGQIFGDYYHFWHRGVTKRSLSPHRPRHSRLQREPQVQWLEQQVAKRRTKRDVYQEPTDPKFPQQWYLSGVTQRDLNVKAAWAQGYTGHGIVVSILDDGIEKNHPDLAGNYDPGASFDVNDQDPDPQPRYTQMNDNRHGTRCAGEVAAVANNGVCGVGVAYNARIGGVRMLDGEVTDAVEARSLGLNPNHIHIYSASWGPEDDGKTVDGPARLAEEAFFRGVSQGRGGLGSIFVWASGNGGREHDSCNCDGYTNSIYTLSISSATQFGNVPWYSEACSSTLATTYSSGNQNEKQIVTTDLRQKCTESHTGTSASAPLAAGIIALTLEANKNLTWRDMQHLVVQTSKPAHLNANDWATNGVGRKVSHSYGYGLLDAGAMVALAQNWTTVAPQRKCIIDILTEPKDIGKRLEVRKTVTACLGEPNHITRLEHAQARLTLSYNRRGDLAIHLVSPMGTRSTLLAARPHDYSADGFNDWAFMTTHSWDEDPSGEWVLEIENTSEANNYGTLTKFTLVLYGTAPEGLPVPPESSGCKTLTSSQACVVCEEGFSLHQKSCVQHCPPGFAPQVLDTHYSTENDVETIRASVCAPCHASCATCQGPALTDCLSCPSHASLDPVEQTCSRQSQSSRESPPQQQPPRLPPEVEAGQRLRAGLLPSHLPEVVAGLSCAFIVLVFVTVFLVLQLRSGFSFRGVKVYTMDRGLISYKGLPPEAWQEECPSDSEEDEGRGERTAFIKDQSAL

On to CAYQATVCARAGNASASA [HC955], for which the “furin cleavage Z-score” value is 1.06 (7.5 min), 0.432 (inactive) (15 min) and -1.24 (inactive) (30 min).

Take CAYFVRVQGLAGNASASA [HC616]: the “furin cleavage Z-score” value was 0.749 (inactive) (7.5 min), 0.0281 (inactive) (15 min) and 0.654 (inactive) (30 min).

CALSTGLIHLAGNASASA [HC503]: the “furin cleavage Z-score” value runs as follows: (7.5 min) 1.35; (15 min) 0.833 (inactive); (30 min) 1.12.

Consider CAAAQGYKVLAGNASASA [HC783], for which the “furin cleavage Z-score” value was 0.259 (inactive) (7.5 min), 0.477 (inactive) (15 min) and -0.5 (inactive) (30 min).

For CADPDLSDGSAGNASASA [HC1359], the “furin cleavage Z-score” value (7.5 min) was -1.03 (inactive), the “furin cleavage Z-score” value (15 min) is -0.792 (inactive) and the “furin cleavage Z-score” value (30 min) was -0.78 (inactive).

Regarding CAVVCCSMSGAGNASASA [HC2096], the “furin cleavage Z-score” value by setting is: (7.5 min) -0.582 (inactive); (15 min) -1.33 (inactive); (30 min) -0.463 (inactive).

Regarding CARHRRIHSGAGNASASA [FS-2945], the “furin cleavage Z-score” value runs as follows: (7.5 min) -0.899 (inactive); (15 min) -0.653 (inactive); (30 min) -0.511 (inactive).

As for CARHRRAAGGAGNASASA [FS-2144], the “furin cleavage Z-score” value reads like this: (7.5 min) 5.47 (active); (15 min) 4.69 (active); (30 min) 5.6 (active).

As for CARQRRAAGGAGNASASA [FS-2588], the “furin cleavage Z-score” value was 4.04 (active) (7.5 min), 2.03 (15 min) and 3.5 (active) (30 min).

For CARIRRNAKGAGNASASA [FS-1723], the “furin cleavage Z-score” value by setting is: (7.5 min) 9.77 (active); (15 min) 9.21 (active); (30 min) 7.23 (active).

In the case of CARQKKTTGGAGNASASA [FS-3034], the “furin cleavage Z-score” value reads like this: (7.5 min) -1.15 (inactive); (15 min) -0.895 (inactive); (30 min) -0.562 (inactive).

As for CARPLRDAGGAGNASASA [FS-2357], the “furin cleavage Z-score” value is 0.0621 (inactive) (7.5 min), -0.105 (inactive) (15 min) and -0.644 (inactive) (30 min).

For the sequence CARQRRAAKGAGNASASA [FS-3230], the “furin cleavage Z-score” value was 5.82 (active) (7.5 min), 8.24 (active) (15 min) and 7.16 (active) (30 min).

For CARILRSAWGAGNASASA [FS-2684], the “furin cleavage Z-score” value runs as follows: (7.5 min) -1.8 (inactive); (15 min) 0.635 (inactive); (30 min) 0.838 (inactive).

Consider CARLRRFQKGAGNASASA [FS-2714], for which the “furin cleavage Z-score” value is, setting by setting: (7.5 min) -0.592 (inactive); (15 min) -0.736 (inactive); (30 min) -0.569 (inactive).

Take CARQRRPHGGAGNASASA [FS-2765]: the “furin cleavage Z-score” value is -0.899 (inactive) (7.5 min), -0.697 (inactive) (15 min) and -0.913 (inactive) (30 min).

CASWLGNIIMAGNASASA [HC1574]: the “furin cleavage Z-score” value is, setting by setting: (7.5 min) -0.174 (inactive); (15 min) -0.173 (inactive); (30 min) 0.459 (inactive).

Turning to CAEVVTSTAVAGNASASA [HC2223], the “furin cleavage Z-score” value (7.5 min) is -1.08 (inactive), the “furin cleavage Z-score” value (15 min) worked out at 1.73 and the “furin cleavage Z-score” value (30 min) is 0.704 (inactive).

Turning to CAGDDLVVICAGNASASA [HC1529], the “furin cleavage Z-score” value reads like this: (7.5 min) -1.44 (inactive); (15 min) -0.0771 (inactive); (30 min) -0.978 (inactive).

With CAEPPVVHGCAGNASASA [HC1314], the “furin cleavage Z-score” value is, setting by setting: (7.5 min) 0.438 (inactive); (15 min) 1.71; (30 min) -0.723 (inactive).

Turning to CARDRRAAGSAGNASASA [FS-1946], the “furin cleavage Z-score” value runs as follows: (7.5 min) 6.35 (active); (15 min) 7.75 (active); (30 min) 5.91 (active).

With CARHRRATGAAGNASASA [FS-2944], the “furin cleavage Z-score” value runs as follows: (7.5 min) 6.7 (active); (15 min) 5.37 (active); (30 min) 4.1 (active).

For CARHLRSAGSAGNASASA [FS-1896], the “furin cleavage Z-score” value is 1.18 (7.5 min), -0.11 (inactive) (15 min) and 2.17 (30 min).

As for CATTPCRGSWAGNASASA [HC70], the “furin cleavage Z-score” value was -0.828 (inactive) (7.5 min), -1.44 (inactive) (15 min) and -0.599 (inactive) (30 min).

CAEGERGFFYAGNASASA [EK6]: the “furin cleavage Z-score” value reads like this: (7.5 min) -2.12 (inactive); (15 min) -0.423 (inactive); (30 min) -2.28 (inactive).

CASGHRTRRYAGNASASA [FS-192]: the “furin cleavage Z-score” value is, setting by setting: (7.5 min) 7 (active); (15 min) 8.02 (active); (30 min) 8.16 (active).

Regarding CADGAGKRVYAGNASASA [HC1558], the “furin cleavage Z-score” value (7.5 min) came to 1.53, the “furin cleavage Z-score” value (15 min) came out at 1.27 and the “furin cleavage Z-score” value (30 min) was 0.404 (inactive).

Take CAEMSRTRRYAGNASASA [FS-1319]: the “furin cleavage Z-score” value (7.5 min) is 5.42 (active), the “furin cleavage Z-score” value (15 min) was 8.78 (active) and the “furin cleavage Z-score” value (30 min) is 8.64 (active).
